Data as given in PubChem BioAssay (NCI).
This is part of a sample that, as a whole, favours compounds with a hit. Of some 83,000 tested, about 20% had one in any assay.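 Single-dose data. Exposure time 48 hours. Values below 10 considered active.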 Values without a mark were called inactive. The source made the active and inactive calls.

Tested on: SK-MEL-2 melanoma
Assay: NCI-60 one-dose screen, 48 h (100 = growth as untreated, 0 = no growth, -100 = all killed)
Conditions: 10 µM

Going from `O=C1Cc2ccccc2C(=O)O1` to `Cc1c(C(=O)O)c(=O)n(-c2ccccc2)n1C`, the growth rises from 103% to 116%.

First: Nc1nc(OCc2ccccc2)c2[nH]cnc2n1
Second: COc1ccc(-c2cc3c(nn2)-c2ccccc2C3=O)cc1
The growth of the first is higher: 107% for the first, 65.5% for the second.

Going from `O=[N+]([O-])c1ccc(-c2noc(-c3cccs3)n2)cc1` to `[O-][N+](=Nc1cccc(Cl)c1)c1cccc(Cl)c1`, the growth rises from 106% to 112%.

Compared with `CC(=O)OCC1OC(OC2=C(CC=C(C)C)C(=O)c3ccccc3C2=O)C(OC(C)=O)C(OC(C)=O)C1OC(C)=O` (centres undefined), `CCCCC/C=N/Nc1nc(C)cc(=O)[nH]1` is higher in growth: 58.7% for the first, 121% for the second.

Tested on: EKVX NSCLC
Assay: as above
Conditions: 10 µM

Going from `O=C(O)c1ccccc1NCc1ccco1` to `O=S(=O)(O)c1ccc(O)c2ccccc12`, the growth falls from 103% to 88.9%.

Compared with `C/C(=C\c1cc(Cl)ccc1OCC(=O)O)[N+](=O)[O-]`, `CC(C)=NNc1ccc([N+](=O)[O-])cc1[N+](=O)[O-]` is lower in growth: 98.2% for the first, 74% for the second.

First: CSC[C@H](NC(=O)COc1cccc2cnccc12)C(=O)NC(Cc1ccccc1)C(O)C(=O)N1CSC[C@H]1C(=O)NC(C)(C)C (some centres undefined)
Second: Cc1nc2ccccc2c2nnc(SCC(=O)N(Cc3ccccc3)c3ccccc3)n12
The growth of the first is higher: 103% for the first, 76.6% for the second.

Going from `COC1=CC(=O)c2nc(Cl)ccc2C1=O` to `O=C1Cc2ccccc2C(=O)O1`, the growth rises from 74% to 107%.

First: CCOC(=O)CCCC(=O)OCC
Second: CC(=O)CC(=O)N(C)C
The growth of the first is higher: 108% for the first, 93.5% for the second.

First: N#Cc1ccc(NC(=O)Nc2cccc(C#N)c2)cc1
Second: [O-][N+](=Nc1cccc(Cl)c1)c1cccc(Cl)c1
The growth of the first is higher: 94.5% for the first, 88.8% for the second.

Going from `CC(C)=C(NC(=O)c1ccccc1)C(=O)O` to `COC(=O)c1[nH]c(=O)c(C#N)c(C(=O)OC)c1C(=O)c1ccccc1`, the growth falls from 118% to 91.4%.

Going from `Cc1cc2nc(CC(=O)c3cccc([N+](=O)[O-])c3)c(=O)[nH]c2cc1C` to `COc1cc(C(=O)N/N=C/c2cccc([N+](=O)[O-])c2)cc(OC)c1OC`, the growth rises from 59.9% to 83.8%.

First: CN(C)C(C)(C)CC(C)(C)C
Second: CC(=O)OCC1OC(OC2=C(CC=C(C)C)C(=O)c3ccccc3C2=O)C(OC(C)=O)C(OC(C)=O)C1OC(C)=O (centres undefined)
The growth of the first is higher: 95.8% for the first, 15.6% for the second.

Compared with `O=c1cc(-c2ccccc2)[nH]c2c1CCCC2`, `CC1(c2ccccc2)NC(=O)NC1=O` (centres undefined) is higher in growth: 43.3% for the first, 120% for the second.

First: CCCNC(=O)c1ccc(S(N)(=O)=O)cc1
Second: Nc1ccc(N=Nc2ccc(S(=O)(=O)O)cc2)c2ccccc12
The growth of the first is higher: 112% for the first, 89.7% for the second.

Going from `O=C(O)[C@@H]1[C@H]2C[C@H]3c4[nH]c5ccccc5c4CCN3C[C@@H]2CC[C@@H]1O` to `CC1C(=O)c2ccccc2CC1C(=O)O` (centres undefined), the growth rises from 110% to 113%.

`CCCCOC(OCCCC)c1ccccc1` and `CCCCC(O)c1ccccc1` (centres undefined) are the same in growth: 110% for the first, 110% for the second.

Going from `CC1(O)OC(COc2ccc(Cl)cc2)COC1O` (centres undefined) to `COc1cc(OC)c2ccc(=O)oc2c1`, the growth rises from 94.7% to 95.2%.

First: CNc1nc(NC)c2cn[nH]c2n1
Second: Nc1nc(OCc2ccccc2)c2[nH]cnc2n1
The growth of the first is higher: 99.2% for the first, 95% for the second.

Compared with `c1ccc(Sc2ccccc2)cc1`, `Cc1c(C(=O)O)c(=O)n(-c2ccccc2)n1C` is higher in growth: 101% for the first, 103% for the second.

First: Cc1ccc(/C=C2\SC(=S)N(c3ccc(F)cc3)C2=O)o1
Second: O=[N+]([O-])c1ccc(-c2noc(-c3cccs3)n2)cc1
The growth of the first is higher: 82.4% for the first, 66.1% for the second.

Work on `CCCCC/C=N/Nc1nc(C)cc(=O)[nH]1` yielded a growth of 91.4%.

In the case of `COc1ccc2c(NCCCCCCCCNc3c4ccccc4nc4cc(OC)ccc34)c3ccccc3nc2c1`, the growth is reported as -79.6% (active).
